Measurements taken from PubChem BioAssay (NCATS).
Inconclusive results are not listed. Calls of active or inactive are those of the source. Calls follow the shape of the dose curve; as a rule, active = well fitted curve in the direction sought with a large enough effect; inconclusive = small, poorly fitted or top-dose-only effect, or another doubt; inactive = no such curve, though single readings can be large; an effect the other way counts as inactive or inconclusive.

Columns and labels:
[1] = molecular target: Calcium and integrin-binding protein 1 (Homo sapiens) (UniProt Q99828); assay: Primary qHTS for Identification of Calcium Integrin Binding Protein 1 (CIB1) Competitor (AID 1508620); conditions: CIB1-GST / FITC-alphaIIb peptide fluorescence polarization; series mostly up to 57.7 µM;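 also: GST tagged CIB1 binding a fluorescein labelled alphaIIb integrin peptide tracer; top concentration of the series differs between compounds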
Method in brief: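 Fluorescence polarization competition: GST-tagged CIB1 (1 uM final) preincubated with compound 15 min at room temperature, then FITC-labelled alphaIIb peptide (100 nM final) added. After 15 min at room temperature, polarization read at Ex 480/Em 540.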

[2] = Primary qHTS for inhibitors of nuclear receptor binding SET domain protein 2 (NSD2) in an isogenic RCH-ACV NSD2 p.E1099K mutant (9B) (AID 1645876); conditions: RCH-ACV NSD2 E1099K (9B) viability, CellTiter-Glo, 72 h; series mostly up to 44.9 µM; also: nearly all actives have a fitted effect of over 70% in size
[3] = Primary qHTS for inhibitors of nuclear receptor binding SET domain protein 2 (NSD2) in an RCH-ACV wild type WT cells (2C) (AID 1645877); conditions: RCH-ACV (leukaemia line) NSD2 WT (2C) viability, CellTiter-Glo, 72 h; series mostly up to 44.9 µM; also: nearly all actives have a fitted effect of over 70% in size
% is scaled to controls: 0 for no effect and ±100 for the full control effect.

Sequence of Calcium and integrin-binding protein 1 (Homo sapiens) (Q99828 whole entry, looked up): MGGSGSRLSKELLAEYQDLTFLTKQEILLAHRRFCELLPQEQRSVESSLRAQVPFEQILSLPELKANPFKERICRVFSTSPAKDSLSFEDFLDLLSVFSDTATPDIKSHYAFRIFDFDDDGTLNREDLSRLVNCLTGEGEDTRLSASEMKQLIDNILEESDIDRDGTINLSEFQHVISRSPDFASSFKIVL

C=CC(C)(O)CC/C=C(\C)COC1O[C@H](CO)[C@@H](O)[C@H](O)[C@H]1O (stereo partly specified)
inactive: Potency [1] | Potency [2] | Potency [3]

CC(=O)c1[nH]cc(CCC(=O)O)c1CC(=O)O
inactive: Potency [1] | Potency [2] | Potency [3]

COC(=O)C1=COC(OC2OC(CO)C(O)C(O)C2O)C2C(C)C(OC(=O)/C=C/c3ccc(O)cc3)C(O)C12 (stereo unspecified)
inactive: Potency [1] | Potency [2] | Potency [3]

CC1CCC2C(C(=O)O)=CC3(O)CC(C)(C)CC123 (stereo unspecified)
inactive: Potency [1] | Potency [2] | Potency [3]

O=C(OC1C=C(CO)C2C(OC3OC(CO)C(O)C(O)C3O)OC=CC12O)c1ccc(O)cc1 (stereo unspecified)
inactive: Potency [1] | Potency [2] | Potency [3]

CC1OC(OC2C(OC(=O)[C@]34CCC(C)(C)C[C@H]3C3=CCC5[C@@]6(C)CC[C@H](OC7OC(C(=O)O)C(O)C(O)C7O)C(C)(C)C6CC[C@@]5(C)[C@]3(C)CC4O)OC(CO)C2O)C(O)C(O)C1OC1OCC(O)C(O)C1O (stereo partly specified)
inactive: Potency [1] | activity change, negative = viability loss [2] -7.94% [at 9.23 µM] | activity change, negative = cell killing [3] -12.2% [at 9.23 µM]

CC1CCC2(C)CCC3(C)C(=CCC4C5(C)CCC(O)C(C)(C(=O)O)C5CCC43C)C2C1C (stereo unspecified)
inactive: Potency [1] | Potency [2] | Potency [3]

CC(C)=CCC[C@@](C)(O)[C@H]1CC[C@]2(C)[C@@H]1[C@H](O)CC1[C@@]3(C)CC[C@H](O[C@@H]4O[C@H](CO)[C@@H](O)[C@H](O)[C@H]4O[C@@H]4O[C@H](CO)[C@@H](O)[C@H](O)[C@H]4O)C(C)(C)[C@@H]3CC[C@]12C (stereo partly specified)
inactive: Potency [1] | Potency [2] | Potency [3]

CC1(C)CC[C@]2(C(=O)O[C@@H]3O[C@H](CO[C@@H]4O[C@H](CO)[C@@H](O)[C@H](O)[C@H]4O)[C@@H](O)[C@H](O[C@@H]4O[C@H](CO)[C@@H](O)[C@H](O)[C@H]4O)[C@H]3O)[C@H](O)C[C@]3(C)C(=CCC4[C@@]5(C)CC[C@H](O[C@@H]6OC[C@@H](O)[C@H](O)[C@H]6O)[C@@](C)(C(=O)O)C5CC[C@]43C)[C@@H]2C1 (stereo partly specified)
inactive: Potency [1] | activity change, negative = viability loss [2] -2.24% [at 9.23 µM] | activity change, negative = cell killing [3] -1.62% [at 9.23 µM]

C/C=C(\C)C(=O)OCC1OC(OC2OC(CO)C(O)C(O)C2O)C(O)C(O)C1O (stereo unspecified)
inactive: Potency [1] | Potency [2] | Potency [3]

CC(C)C[C@H](NC(=O)[C@@H]1O[C@H]1C(=O)O)C(=O)NCCCCN=C(N)N
inactive: Potency [1] | Potency [2] | Potency [3]

CCC(C)C(C(=O)O)N1Cc2c(OCC=C(C)C)c(C)c(OC)c(C(=O)O)c2C1=O (stereo unspecified)
inactive: Potency [1] | Potency [2] | Potency [3]

Cc1cn2cc(CC(=O)N3CCC4(CC3)CN(Cc3ccc(-n5nccn5)cc3Cl)C4)nc2s1
inactive: Potency [1] | Potency [2] | Potency [3]

COC(=O)C(CC1(O)c2ccccc2N2C(=O)C(C)(C)N(O)C21)n1cnc2ccccc2c1=O (stereo unspecified)
inactive: Potency [1] | Potency [2] | Potency [3]

Cc1cc(CO)c(O)c(C(=O)CC2CC(=O)NC(=O)C2)c1
inactive: Potency [1] | Potency [2] | Potency [3]

C=C1[C@H](OC(C)=O)[C@H]2[C@@H](OC(=O)c3ccccc3)[C@@H](C)C[C@]2(O)[C@@H](OC(C)=O)[C@H](C)/C=C/C(C)(C)C(=O)[C@H](OC(C)=O)[C@H]1OC(C)=O
inactive: Potency [1] | Potency [2] | Potency [3]

CC(C)=CCC[C@](C)(O[C@@H]1O[C@H](CO[C@@H]2OC[C@H](O)[C@H](O)[C@H]2O)[C@@H](O)[C@H](O)[C@H]1O)[C@H]1CC[C@]2(C)[C@@H]1[C@H](O)C[C@@H]1[C@@]3(C)CC[C@H](O[C@@H]4O[C@H](CO)[C@@H](O)[C@H](O)[C@H]4O[C@@H]4O[C@H](CO)[C@@H](O)[C@H](O)[C@H]4O)C(C)(C)[C@@H]3CC[C@]12C
inactive: Potency [1] | Potency [2] | Potency [3]

CC(C)=C1CC2C(CCC2(C)O)C(C)(O)CC1=O (stereo unspecified)
inactive: Potency [1] | Potency [2] | Potency [3]

COC(=O)C1(O)C(OC(C)=O)CCC2C3(CC(c4ccoc4)OC3=O)C(C)=CCC21C(=O)OC (stereo unspecified)
inactive: Potency [1] | Potency [2] | Potency [3]

C=C1C(O)CC2C(C(=O)O)=COC(O[C@@H]3O[C@H](COC(=O)c4ccc(O)cc4)[C@@H](O)[C@H](O)[C@H]3O)C12 (stereo partly specified)
inactive: Potency [1] | Potency [2] | Potency [3]

CC1C(O)C(O)C2C(C(=O)OCCc3ccc(O)cc3)=COC(O[C@@H]3O[C@H](CO)[C@@H](O)[C@H](O)[C@H]3O)C12 (stereo partly specified)
inactive: Potency [1] | Potency [2] | Potency [3]

NC[C@@H]1O[C@@H](O[C@@H]2[C@@H](O[C@@H]3O[C@H](CO)[C@@H](O)[C@H]3O)[C@H](O)[C@@H](N)C[C@H]2N)[C@@H](N)[C@H](O)[C@H]1O
inactive: Potency [1] | activity change, negative = viability loss [2] 4.31% [at 9.23 µM] | outcome [3] inactive [at 9.23 µM]
